Laboratory results as given in paper PMC4552634, “A New Set of Chemical Starting Points with Plasmodium falciparum Transmission-Blocking Potential for Antimalarial Drug Discovery” (PLoS ONE, 2015).
The whole screen tested about 13,000 compounds, of which about 3,200 (25%) showed an effect of 50% or more. The list shows a part of the results.

What follows are compounds tested on P. falciparum stage V gametocytes. Settings: 48 h, 5 µM; inhibitor.
Design: BacTiter-Glo ATP luminescence viability of purified stage V gametocytes in 384-well plates, per cent inhibition versus DMSO
For `O=[N+]([O-])c1cc2c(cc1C=NNc1nc(Nc3ccccc3)nc(Nc3ccccc3)n1)OCO2` [TCMDC-124249], the “% Inhibition” value was -0.02415%.
In the case of `CN1CCN(c2cccc(-c3nnc(-c4cccc(OCC(=O)NCc5ccc(C(F)(F)F)cc5)c4)o3)c2)CC1` [TCMDC-134943], the “% Inhibition” value is reported as 0.9055%.
With `Cc1cc2c(cc1C(F)(F)F)N(C(=O)Nc1cc(OCCN(C(C)C)C(C)C)cc(C(F)(F)F)c1)CC2` [TCMDC-140341] the “% Inhibition” value was -56.2%.
`Cc1ccc(-n2cc(CNCCCn3ccnc3)c(-c3cccc(C)c3)n2)cc1` [TCMDC-124630] was tested, and the “% Inhibition” value was 80.81%.
In the case of `CNCCCCCCOc1ccc(CC(C)NCC(O)c2cccc(C(F)(F)F)c2)cc1` (stereo not drawn) [TCMDC-131523], the “% Inhibition” value is reported as 111.6%.
In the case of `COc1ccc2nc(C)cc(Nc3ccc(Oc4ccc(Br)c5ccccc45)c(Cl)c3)c2c1` [TCMDC-124238], the “% Inhibition” value is reported as 12.09%.
With `CC(C)Oc1ccc2ccccc2c1CNCCCCCCNCc1c(OC(C)C)ccc2ccccc12` [TCMDC-137965] the “% Inhibition” value was 107.1%.
In the case of `CN(C)Cc1ccc(O)c(-c2ccc(C(C)(C)C)cc2)n1` [TCMDC-124147], the “% Inhibition” value is reported as 10.19%.
With `COc1cc(CN2CCC(N3CCc4cc(NC(=O)c5cc(C)on5)ccc43)C2)ccc1F` (stereo not drawn) [TCMDC-135084] the “% Inhibition” value was -32.41%.
`O=C(CCCCCNC(=O)c1ccc(O)c(-c2ccc(Cl)c(Cl)c2)c1)NCCN1CCCCC1` [TCMDC-140856] was tested, and the “% Inhibition” value was 8.201%.
`Cc1cc(C(=O)NC2CCN(CC3(c4ccccc4)CCCCC3)CC2)on1` [TCMDC-124832] was tested, and the “% Inhibition” value was 67.12%.
`N#Cc1ccc(CN2CCCN(Cc3cccc(NC(=O)c4cc5ccccc5s4)c3)CC2)cc1` [TCMDC-141866] was tested, and the “% Inhibition” value was -28.76%.
With `CCSc1ccccc1COc1c(C)nc(N)nc1N` [TCMDC-131359] the “% Inhibition” value was 18.44%.
For `O=C1COc2ccc3ccccc3c21` [TCMDC-123508], the “% Inhibition” value was 4.476%.
In the case of `COc1c(O)cc2oc(-c3ccc(O)cc3)cc(=O)c2c1O` [TCMDC-123942], the “% Inhibition” value is reported as 46.88%.
For `CC(C)(C)[C@@H](Nc1ccc(C#N)c2ccccc12)C(=O)NC1(Cc2ccc(O)cc2)CCCC1` [TCMDC-136782], the “% Inhibition” value was 18.1%.
In the case of `Cc1cn(CC(=O)Nc2cccc(-c3cccc(-c4nc5c(C)cccc5[nH]4)c3)c2)c(=O)[nH]c1=O` [TCMDC-137037], the “% Inhibition” value is reported as -3.611%.
With `O=C(/C=C/c1ccc(Cl)c(Cl)c1)N1CCC(CN2CCC(c3c[nH]c4ccccc34)C(O)C2)CC1` (stereo not drawn) [TCMDC-139825] the “% Inhibition” value was -12.75%.
With `COc1cc(NCC(O)CNc2cc(OC)c3ccccc3n2)nc2ccccc12` [TCMDC-139360] the “% Inhibition” value was 55.11%.
`COc1cc(N(C)Cc2cnc3nc(N)nc(N)c3n2)cc(OC)c1OC` [TCMDC-137363] was tested, and the “% Inhibition” value was 43.25%.
`Cc1cccc2nc(-c3cccc(-c4cccc(CNCCN5CCNCC5)c4)c3)[nH]c12` [TCMDC-132873] was tested, and the “% Inhibition” value was 108%.
In the case of `N=C(N)NN=CC(=O)Nc1ccc(Br)cc1` [TCMDC-137562], the “% Inhibition” value is reported as -7.978%.
In the case of `CCCc1ccc(S(=O)(=O)Nc2ccc3c(c2)CCC3)cc1` [TCMDC-125822], the “% Inhibition” value is reported as 10.44%.
In the case of `CCN(CC)c1ccc(C(=O)Cn2ccc(=N)cc2)cc1` [TCMDC-139029], the “% Inhibition” value is reported as -2.203%.
With `CCN(c1ccccc1)S(=O)(=O)c1ccc(OC)c(NC(=O)c2cccc(C(F)(F)F)c2)c1` [TCMDC-125343] the “% Inhibition” value was 14.96%.
For `NC(N)=NCCCN(Cc1ccccc1)c1ccccc1` [TCMDC-131836], the “% Inhibition” value was 40.87%.
For `CCC(C)CN1CCN(c2ccc(NC(=O)c3cccs3)cc2)C(C)C1` (stereo not drawn) [TCMDC-134996], the “% Inhibition” value was 6.92%.
`O=C(Nc1ccc(Br)cc1)c1cc(Br)ccc1NS(=O)(=O)c1ccc(C(F)(F)F)cc1` [TCMDC-139752] was tested, and the “% Inhibition” value was 29.13%.
With `CCCCC(=O)Nc1ccc(Nc2nc(C)cc(N3CCCC3)n2)cc1` [TCMDC-124717] the “% Inhibition” value was 46.79%.
`Cc1cc(=O)c(-c2ccc(Oc3ccc(C(F)(F)F)cc3)cc2)c(C)n1O` [TCMDC-138136] was tested, and the “% Inhibition” value was 12.43%.
For `COc1ccccc1/C=C/C(=O)NC1CCC(CCN2CCc3ccc(-c4cc(C)no4)cc3CC2)CC1` (stereo not drawn) [TCMDC-139975], the “% Inhibition” value was 80.37%.
With `OC(CNc1cccc(Cl)c1)Cn1c2ccc(Cl)cc2c2cc(Cl)ccc21` (stereo not drawn) [TCMDC-125716] the “% Inhibition” value was 20.85%.
For `COc1ccc(Nc2nccc(N3CCC(NC(=O)Nc4cccc(OC)c4)C3)n2)cc1` (stereo not drawn) [TCMDC-133616], the “% Inhibition” value was -47.96%.
In the case of `CCOc1ccc(-c2nc(NC(=O)CS(=O)(=O)c3ccccc3)sc2C)cc1` [TCMDC-123524], the “% Inhibition” value is reported as 43.85%.
In the case of `CCc1cc(NC2CCN(C)CC2)nc(Nc2cccc(OC)c2)n1` [TCMDC-134002], the “% Inhibition” value is reported as 40.04%.
`O=C(Nc1ccc(F)cc1)c1nc2ccccc2nc1Cl` [TCMDC-124769] was tested, and the “% Inhibition” value was 24.46%.
For `CS(=O)(=O)c1ccc2nc(-c3cc(-c4ccc(OCCN5CCOCC5)cc4)cnc3N)[nH]c2c1` [TCMDC-133720], the “% Inhibition” value was 8.028%.
With `COc1ccc(CN2CCN(CC(=O)Nc3cc(Cl)ccc3-n3cncn3)CC2)cc1F` [TCMDC-125242] the “% Inhibition” value was 66.84%.
With `c1ccc(CCNCc2ccc(-c3ccc(CNC4CCN(Cc5ccccc5)CC4)cc3)nc2)cc1` [TCMDC-141649] the “% Inhibition” value was 82.96%.
In the case of `CC(C)(C)OC(=O)NCc1ccc(Nc2nnc(-c3cccc(OCC(=O)NCc4cc(C(F)(F)F)cc(C(F)(F)F)c4)c3)o2)cc1` [TCMDC-134993], the “% Inhibition” value is reported as 101.9%.
`O=S(=O)(NCCN1CCCC1)c1ccc(-c2cccc(CNCCc3cccs3)c2)s1` [TCMDC-132376] was tested, and the “% Inhibition” value was 19.55%.
For `C=CCOc1ccc(Cc2cnc(N)nc2N)cc1CCC` [TCMDC-137639], the “% Inhibition” value was -18.38%.
For `CCc1ccccc1N1CCN(CCCCNC(=O)c2ccc(NC(=O)c3ccc(Cl)cc3)cc2)CC1` [TCMDC-138192], the “% Inhibition” value was 63.87%.
With `CC1CN(c2cnn(Cc3ccc(NC(=O)Nc4ccc(F)cc4[N+](=O)[O-])cc3)c(=O)c2Cl)CC(C)N1` (stereo not drawn) [TCMDC-141939] the “% Inhibition” value was 5.517%.
In the case of `C[C@H]1CN(Cc2cccc(-c3cc(CNC(=O)c4cccc(CN5CCN(CCOc6ccccc6)CC5)c4)ccc3F)c2)CCN1` [TCMDC-136210], the “% Inhibition” value is reported as 110.3%.
With `O=C(Nc1ccc(-c2nc3ccccc3[nH]2)cc1)c1ccc(-c2cccc([N+](=O)[O-])c2)o1` [TCMDC-125805] the “% Inhibition” value was -5.454%.
For `CC(=NO)C1=C(O)C(c2ccccc2)N(c2ccccc2)C1=O` (stereo not drawn) [TCMDC-131673], the “% Inhibition” value was 13.72%.
`O=C(Nc1ccc(Cn2ncc(N3CCCNCC3)c(Cl)c2=O)cc1)Nc1ccc(OCc2ccccc2)cc1` [TCMDC-133319] was tested, and the “% Inhibition” value was 26.32%.
For `COCCNCc1ccc(-c2cccc(CN(C(=O)NCCc3ccccc3)C3CCN(Cc4ccccc4)CC3)c2)cc1` [TCMDC-140616], the “% Inhibition” value was 102.8%.
With `Cc1cc(N)nc2ccc(-c3ccc(CCN)cc3)cc12` [TCMDC-137786] the “% Inhibition” value was 103.4%.
For `COc1cc(F)c2ncc(Cl)c(CCN3CCC(NCc4cc5c(cn4)OCCO5)CC3)c2c1` [TCMDC-134284], the “% Inhibition” value was 7.425%.
`CC(C)(C)c1ccc(NC(=O)Nc2ccc(Cn3ncc(N4CCCNCC4)c(Cl)c3=O)cc2)cc1` [TCMDC-133314] was tested, and the “% Inhibition” value was -23.28%.
With `O=[N+]([O-])c1ccc2c(-c3ccccc3)c(-c3ccccc3)n(O)c2c1` [TCMDC-137050] the “% Inhibition” value was 9.077%.
For `CC(C)CCNCc1ccc(OCc2cccc(COc3ccc(CNCCC(C)C)cc3I)c2)c(I)c1` [TCMDC-137274], the “% Inhibition” value was 110.6%.
In the case of `Fc1ccccc1COc1ccc(Nc2ncnc3ccc(I)cc23)cc1Cl` [TCMDC-138627], the “% Inhibition” value is reported as 9.829%.
`O=C(NCCCCN1CCC(c2ccc3c(c2O)CCCC3)CC1)c1ccc(-c2ccc(Cl)cc2)cc1` [TCMDC-138661] was tested, and the “% Inhibition” value was 61.25%.
For `CS(=O)(=O)Nc1ccc2[nH]cc(C3CCN(CC4CCN(C(=O)/C=C/c5ccc(Cl)c(Cl)c5)CC4)CC3)c2c1` [TCMDC-139813], the “% Inhibition” value was 20.88%.
In the case of `CCOc1ccc(C(=O)Nc2cc(Br)c3c(c2)CNCC3)cc1Cl` [TCMDC-139730], the “% Inhibition” value is reported as 27.05%.
In the case of `CCOc1c(OC)ccc2c1CCN(CCN1CCC(CNC(=O)c3ccc(-c4ccc(C(F)(F)F)cc4)cc3)CC1)C2` [TCMDC-138806], the “% Inhibition” value is reported as 11.85%.
`O=C(N1CCN(c2ccc(C(F)(F)F)cc2[N+](=O)[O-])CC1)C(Cl)(Cl)Cl` [TCMDC-124371] was tested, and the “% Inhibition” value was -2.22%.
With `CCOC(=O)c1[nH]c(-c2cc(Cl)nc(Cl)c2)nc1NC(=S)NCCCN1CCOCC1` [TCMDC-138898] the “% Inhibition” value was -1.969%.
`CCCCCCCN1CC[C@@H](CCCc2ccnc3ccc(OCCC4CCNCC4)cc23)[C@@H](CC)C1` [TCMDC-139819] was tested, and the “% Inhibition” value was 116.4%.
With `COc1ccc2nccc([C@@H](O)CN3CCC(NC(=O)Cc4cc5ccccc5s4)CC3)c2c1` [TCMDC-141033] the “% Inhibition” value was -11.21%.
With `CCNC(=O)c1cc(S(=O)(=O)N2CCN(c3ccccn3)CC2)cs1` [TCMDC-124848] the “% Inhibition” value was 88.58%.
In the case of `CCn1c(Cc2ccccc2)nnc1SCC(=O)N1c2ccccc2Sc2ccccc21` [TCMDC-124373], the “% Inhibition” value is reported as -22.31%.
In the case of `O=C(/C=C/c1ccc(Cl)c(Cl)c1)NCCCCCN1CCCN(C(=O)Nc2cc(Cl)nc(Cl)c2)CC1` [TCMDC-135888], the “% Inhibition” value is reported as -3.146%.
With `CCC(C)OC(=O)C1=C(C)NC2=C(C(=O)CC(c3ccc(OC)c(OC)c3)C2)C1c1cccc(O)c1` (stereo not drawn) [TCMDC-125634] the “% Inhibition” value was 29.96%.
In the case of `CN1CCC(Oc2ccc(Nc3nccc(NCC(O)c4ccccc4)n3)cc2Cl)CC1` (stereo not drawn) [TCMDC-136471], the “% Inhibition” value is reported as 60.18%.
With `COc1cc(F)c2nccc([C@@H](O)CN3CCC(NC(=O)OCc4ccccc4)C(F)C3)c2c1` (stereo partly drawn) [TCMDC-141734] the “% Inhibition” value was -30.04%.
In the case of `CC(C)c1ccc(NC(=O)c2ccc(NCCCN(C)Cc3ccccc3)c([N+](=O)[O-])c2)cc1` [TCMDC-125687], the “% Inhibition” value is reported as -12.67%.
In the case of `CC[C@H]1CN2CC[C@@H]1C[C@H]2[C@H](O)c1cc(N2CCOCC2)nc2ccc(OC)cc12` [TCMDC-141416], the “% Inhibition” value is reported as -92.7%.
In the case of `Cc1cc(Nc2c(C(N)=O)cnc3cc(-c4ccoc4)ccc23)ccc1N1CCN(C)CC1.Cl` [TCMDC-135441], the “% Inhibition” value is reported as -28.97%.
